SW480 rerep: A quantitative high throughput screen for small molecules that induce DNA re-replication in SW480 colon adenocarcinoma cells; hit rate 1.8% among 340,000; Potency, µM (series often up to 46.1 µM), most hits filed as activators; SW480 DNA re-replication, Hoechst DNA content imaging, 48 h; note: nearly all actives have a fitted effect of over 55% in size
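Cells (250 per well) received 23 nL compound or DMSO by pin tool and were kept 48 hr at 37 C, 5% CO2. Nuclei were then stained with Hoechst for 40 min and scanned for DNA content.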
VP16 counter: VP16 counterscreen qHTS for inhibitors of ROR gamma transcriptional activity; Potency, µM (highest dose often 53.6 µM), hits mostly inhibitors; AID 2546, 2010; Drosophila S2 Gal4-VP16 UAS-luciferase, luminescence, 20 h; hit rate 3.5% among 310,000;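 note: Gal4-VP16 expression switched on by copper sulfate through the metallothionein promoter; nearly all actives have a fitted effect of over 50% in size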
MCF10A rereplic: A quantitative high throughput screen for small molecules that induce DNA re-replication in MCF 10a normal breast cells. hit rate 2.9% among 350,000. Potency, µM (top dose mostly 46.1 µM), most hits filed as activators. MCF 10A DNA re-replication, Hoechst nuclear intensity, 48 h. AID 624296, 2012; note: nearly all actives have a fitted effect of over 50% in size
Giardia kill: Small Molecules that selectively kill Giardia lamblia: qHTS; Giardia lamblia trophozoite viability; activity change, % at 7.66 µM, hits read low; hit rate 0.15% among 340,000; AID 540267, 2011; in the data active = activity change below about -80%; inconclusive = between about -30% and that limit;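 note: parasites exposed to compound for two days anaerobically before the ATP read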
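Giardia lamblia trophozoites (100 cells/well) were incubated with compounds for 48 h at 37 deg C under anaerobic conditions. Viability was read as ATP content by one-step luminescence after 15-30 min at room temperature.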
RORgamma inh: qHTS for inhibitors of ROR gamma transcriptional activity. Nuclear receptor ROR-gamma (Mus musculus), P51450. Drosophila S2 Gal4-RORgamma UAS-luciferase reporter, 20 h. Potency, µM (doses to about 53.6 µM), hits mostly inhibitors. hit rate 5.4% among 310,000. AID 2551, 2010; note: nearly all actives have a fitted effect of over 60% in size
Target sequence (P51450 whole entry, looked up, the tested form may be a part): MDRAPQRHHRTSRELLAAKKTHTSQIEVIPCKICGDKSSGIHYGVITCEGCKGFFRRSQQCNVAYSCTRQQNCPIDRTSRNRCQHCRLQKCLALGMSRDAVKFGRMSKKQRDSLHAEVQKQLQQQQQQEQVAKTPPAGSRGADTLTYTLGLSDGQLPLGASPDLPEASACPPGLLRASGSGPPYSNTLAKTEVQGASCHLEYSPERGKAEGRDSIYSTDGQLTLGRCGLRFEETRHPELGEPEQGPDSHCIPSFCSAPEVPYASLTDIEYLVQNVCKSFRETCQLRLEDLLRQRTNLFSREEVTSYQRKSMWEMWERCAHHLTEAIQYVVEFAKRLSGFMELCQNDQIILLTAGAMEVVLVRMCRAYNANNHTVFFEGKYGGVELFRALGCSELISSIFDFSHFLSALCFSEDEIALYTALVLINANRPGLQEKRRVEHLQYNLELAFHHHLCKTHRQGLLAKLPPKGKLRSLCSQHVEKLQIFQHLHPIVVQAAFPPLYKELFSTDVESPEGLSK
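Stably transfected Drosophila Schneider cells are the test system, with ROR gamma fused to Gal4 and luciferase under UAS control; luminescence is read after 20 hr of 700 uM copper sulfate induction at ambient temperature.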
Chronic BCR inh: qHTS Assay to Find Inhibitors of Chronic Active B-Cell Receptor Signaling; ABC-DLBCL IkBa-CBG/CBR reporter, luminescence ratio, 4 h; Potency, µM (titrated, usually from 46.1 µM), hits mostly inhibitors; hit rate 0.05% among 340,000; active = well fitted inhibition curve with a large enough effect in the signal ratio, with a control signal flat, not every such curve was filed as active; inconclusive = small, poorly fitted or top-dose-only effect, or effect the other way, or a change in a side signal; the % refers to the signal ratio
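TMD8 human ABC-DLBCL cells with doxycycline-inducible IκBα–green luciferase fusion and unfused red luciferase, in 0.5% FBS medium; compounds up to 46 uM, 4 h at 37C. Green/red luminescence ratio, filter-overlap corrected, fitted to concentration-response curves.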
A number is an active result; n = inactive; u = inconclusive; x = no result shown; [ ] = dose if it differs, or a comment. Shown are actives, neighbours in structure and some others; about 8.3% of the full set was active somewhere. Unless noted, calls come from the whole dose curve; as a rule, active = well fitted curve in the direction sought with a large enough effect; inconclusive = small, poorly fitted or top-dose-only effect, or another doubt; inactive = no such curve, though single readings can be large; an effect the other way counts as inactive or inconclusive.

SMILES	SW480 rerep	VP16 counter	MCF10A rereplic	Giardia kill	RORgamma inh	Chronic BCR inh
Nc1ccc(C(=O)N/N=C/c2cn(Cc3ccccc3)c3ccccc23)cc1	n	u	n	n	11.2µM	u
C[C@@]12C=Cc3occc3[C@H]1CC[C@]13CC(=O)[C@@H](CC[C@H]12)C3	x	n	x	n	n	x
Cc1nc(N2N=C3/C(=C/c4ccc(F)cc4)CCCC3C2c2ccc(F)cc2)sc1C(=O)N(C)C (centres undefined)	u	u	n	n	n	u
CCN1CCN(c2cc(C(C)(C)C)nc3c(-c4ccccc4)c(C)nn23)CC1	6.5µM	n	u	n	n	n
Cc1ccc(S(=O)(=O)N2CCN(C(=O)COC(=O)c3cccc(Cl)c3)CC2)c(C)c1	n	x	n	n	x	n
CNC(=S)NNC(=O)c1cccc(C(F)(F)F)c1	n	n[0.365 µM]	n	n	11µM	n
CCN(CC)CCOC(=O)c1ccc(N/C=C(/C#N)c2nc(-c3ccc(OC)c(OC)c3)cs2)cc1	23µM	u	18µM	u	u	n
COc1ccc(CNCCNC(=O)c2nonc2N)cc1OC	n	n	n	n	n	n
Cc1cc2c(c(C)c1CCO[C@@H]1O[C@H](CO)[C@@H](O)[C@H](O)[C@H]1O)C(=O)[C@@H](C)[C@@H]2O	n	x	18.4µM	n	x	n
CCOc1ccc(C(NC(=O)CC)c2c(O)ccc3ccccc23)cc1 (centres undefined)	9.2µM	n	u	n	n	n
N/C(=N\OC(=O)c1cccc(Br)c1)c1ccccn1	n	18µM	n	n	10µM	u
Cc1sc(NC(=O)CN2CCOCC2)nc1-c1ccc2c(c1)CCN2S(=O)(=O)c1ccccc1	n	5.6µM	u	n	7.1µM	u
N/C(=N\OC(=O)c1ccc(Cl)c([N+](=O)[O-])c1)c1ccccn1	u	n	21µM	n	n	n
CCOP(=O)(OCC)C(NC(=O)Nc1cccc(Cl)c1)c1ccccc1 (centres undefined)	n	n	u	n	n	n
Cc1nn(C)cc1/C=C/C(=O)c1ccccc1	u	u	n	n	u	u
CCC(C)N1CNc2c(c(=O)[nH]c(=S)n2-c2cccc(C)c2)C1 (centres undefined)	n	n	n	n	n	n
O=C(NC(C(=O)N/N=C/c1c2ccccc2cc2ccccc12)c1n[nH]c(=O)c2ccccc12)c1ccccc1 (centres undefined)	8.2µM	n	2.06µM	n	n	n
CCOC(=O)C(Cc1ccnc2ccccc12)=NO	u	x	n	n	x	x
CC(C)OC(=O)C(C#N)c1nc2ccccc2nc1N1CCCC1 (centres undefined)	n	n	u	n	n	n
COc1ccc(NC(=O)c2cc(-c3cccnc3)nc3ccc(C)cc23)cc1OC	n	u	u	n	u	n
Cc1cc(C)c(C2=CC(=O)C[C@H](c3ccc4c(c3)OCO4)C2)c(C)c1	n	x	n	n	x	n
CCOC(=O)C1=CN(Cc2ccco2)S(=O)(=O)NC1c1ccc(Br)cc1F (centres undefined)	u	x	u	n	x	u
COc1cc(C(Nc2ccccn2)c2ccc3ccc(C)nc3c2O)cc(OC)c1O (centres undefined)	21µM	13µM	13µM	n	7.1µM	u
CC1CCN(C2(O)C(=O)Nc3ccc([N+](=O)[O-])cc32)CC1 (centres undefined)	n	n	n	n	n	n
O=C(Sc1cccc2cccnc12)c1ccc(F)cc1	x	4.5µM	x	x	1.1µM	u
SMILES	SW480 rerep	VP16 counter	MCF10A rereplic	Giardia kill	RORgamma inh	Chronic BCR inh
Cc1ccc(-c2nc3cccnc3s2)cc1NS(=O)(=O)c1cccs1	n	n	16µM	u	n	n
COc1ccc2nc(C)cc(N/N=C/c3ccccc3)c2c1	16.4µM	x	23.1µM	n	x	u
Cn1ccc2cc(-c3ccc4ncnc(NCc5cccnc5)c4c3)ccc21	x	x	x	x	x	n
O=C(N/N=C/c1ccc(Cl)cc1Cl)c1cccc(F)c1	n	u	n	n	11.2µM	n
COc1cc(OC)cc(-c2nnc(SCc3cccc(C(=O)O)c3)o2)c1	n	7.1µM	n	n	u	u
CCOC(=O)c1ccc(N2CN(C3CCCCC3)CNC2=S)cc1	n	n	n	n	n	u
Cc1cc(C)cc(C(=O)NC(=S)Nc2ccc3c(c2)OCCO3)c1	n	3.16µM	n	n	u	n
O=C(COC(=O)c1ccc(F)cc1)NCC1CCCCC1	n	x	n	u	x	n
O=C(NC12CC3CC(CC(C3)C1)C2)c1cnccn1	n	n	n	n	n	n

Assay outcomes as filed in PubChem BioAssay.
